PubChem BioAssay (Tox21)
Results filed as inconclusive are left out. Calls of active or inactive are those of the source. Unless noted, calls come from the whole dose curve.

Columns and labels:
[1] = Nuclear factor erythroid 2-related factor 2/antioxidant responsive element (Nrf2/ARE) small molecule agonists: qHTS cell viability counter screen in human keratinocytes (AID 1919968; active = well fitted curve in the direction sought with a large enough effect in the repeat runs; an effect the other way counts as inactive or inconclusive; note: nearly all actives have a fitted effect of over 55% in size; note: potency is the fitted concentration of half-maximal effect)
How it was run: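 Parallel cytotoxicity read: KeratinoSens HaCaT cells, compound treatment 23 h, viability by CellTiter-Fluor fluorescence 1 h post-reagent.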

[2] = target: Gonadotropin-releasing hormone receptor (Homo sapiens) (UniProt P30968); test: Human gonadotropin-releasing hormone receptor (GnRHR) small molecule agonists, calcium flux assay in GnRHR-HEK293 cells (AID 1920063); note: nearly all actives have a fitted effect of over 35% in size; note: potency is the fitted concentration of half-maximal effect
Chain of Gonadotropin-releasing hormone receptor (Homo sapiens) (P30968 whole entry, looked up): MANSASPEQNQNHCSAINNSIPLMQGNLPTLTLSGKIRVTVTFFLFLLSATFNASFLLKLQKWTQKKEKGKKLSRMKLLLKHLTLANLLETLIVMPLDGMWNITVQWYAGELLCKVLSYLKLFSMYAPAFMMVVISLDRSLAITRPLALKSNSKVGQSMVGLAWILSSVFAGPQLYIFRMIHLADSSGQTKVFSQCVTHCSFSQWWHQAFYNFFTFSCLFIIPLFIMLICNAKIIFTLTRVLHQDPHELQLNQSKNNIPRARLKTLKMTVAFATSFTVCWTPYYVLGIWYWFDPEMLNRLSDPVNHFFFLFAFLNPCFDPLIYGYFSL
How it was run: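 Calcium flux, agonist mode, human GnRHR stably integrated in HEK293; dye 1 h at 37 C before compound; Ex/Em=480/540 kinetic read, 3 min; 15 concentrations, triplicate.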

[3] = target: KiSS-1 receptor (Homo sapiens) (UniProt Q969F8); test: Human kisspeptin (KISS1R) small molecule agonists, calcium flux assay in KISS1R-HEK293 cells (AID 1920064; active = well fitted curve in the direction sought with a large enough effect in the repeat runs; an effect the other way counts as inactive or inconclusive)
Chain of KiSS-1 receptor (Homo sapiens) (Q969F8 whole entry, looked up): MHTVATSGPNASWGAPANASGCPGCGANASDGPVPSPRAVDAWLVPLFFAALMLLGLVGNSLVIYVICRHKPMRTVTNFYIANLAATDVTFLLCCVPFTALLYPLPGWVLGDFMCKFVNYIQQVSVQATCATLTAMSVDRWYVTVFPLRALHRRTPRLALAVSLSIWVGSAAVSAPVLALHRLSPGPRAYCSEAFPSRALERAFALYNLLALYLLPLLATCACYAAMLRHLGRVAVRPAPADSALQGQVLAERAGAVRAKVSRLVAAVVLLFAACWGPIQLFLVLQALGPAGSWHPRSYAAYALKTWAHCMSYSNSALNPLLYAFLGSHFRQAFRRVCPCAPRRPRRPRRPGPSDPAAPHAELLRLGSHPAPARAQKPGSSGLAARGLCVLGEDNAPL
How it was run: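 Triplicate 15-concentration series were applied to dye-loaded human KISS1R HEK293 cells, and agonist-evoked calcium fluorescence was captured for 3 min.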

[4] = G protein-coupled receptor (GPCR) small molecule agonists, calcium flux assay: HEK293 wild type cell line counter screen (AID 1920065)
How it was run: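 Non-specific calcium responders were flagged by adding DMSO-dissolved compounds to dye-loaded cells and reading 480/540 nm fluorescence each second for 3 min; ATP served as positive control.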

[5] = p53 small molecule agonists, cell-based qHTS assay with human liver microsomes (AID 1963577);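 note: p53 response element beta-lactamase reporter cells with liver microsomes plus NADPH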
How it was run: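 Reporter activation was measured by LiveBLAzer fluorescence intensity in p53RE-bla cells, which had been exposed to compounds for 16 h at 37 C alongside 0.5 mg/mL human liver microsomes and 0.5 mg/mL NADPH (final concentrations).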

[6] = p53 small molecule agonists, cell-based qHTS assay with rat liver microsomes (AID 1963578)
How it was run: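 Compound in DMSO added to p53RE-bla cells 5 h post-plating; rat microsomes/NADPH 0.5 mg/mL final; 16 h, 37 C; LiveBLAzer 2 h RT.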

[7] = p53 small molecule agonists, cell-based qHTS assay with human liver microsomes: qHTS cell viability counter screen (AID 1963579); note: nearly all actives have a fitted effect of over 45% in size; note: potency is the fitted concentration of half-maximal effect
How it was run: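 HLM-supplemented (0.5 mg/mL final) and NADPH-supplemented (0.5 mg/mL final) p53RE-bla cultures, 4,000 cells per well, were dosed with compounds in DMSO for 16 h at 37 C; luminescent ATP detection (CellTiter-Glo, 30 min, room temperature) quantified surviving cells.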

[8] = p53 small molecule agonists, cell-based qHTS assay: qHTS cell viability counter screen (AID 1963581); note: nearly all actives have a fitted effect of over 45% in size; note: potency is the fitted concentration of half-maximal effect
How it was run: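 Multiplexed with the reporter read, a CellTiter-Glo step (30 min, room temperature) gauges ATP-based viability of HCT-116 p53RE-bla cells after 16 h compound incubation at 37 C.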

[9] = p53 small molecule agonists, cell-based qHTS assay (AID 1963582; active = well fitted activation curve with a large enough effect in the signal ratio in the repeat runs, not every such curve was filed as active; the % refers to the signal ratio)
How it was run: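 Beta-lactamase reporter cells (p53RE-bla) treated with compounds for 16 h at 37 C; FRET substrate, 2 h, room temperature; fluorescence intensity.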

[10] = target: 5-hydroxytryptamine receptor 2A (Homo sapiens) (UniProt P28223); test: 5-hydroxytryptamine receptor 2A (HTR2A) small molecule antagonists, cell-based qHTS assay (AID 1963586); note: nearly all actives have a fitted effect of over 45% in size
Chain of 5-hydroxytryptamine receptor 2A (Homo sapiens) (P28223 whole entry, looked up): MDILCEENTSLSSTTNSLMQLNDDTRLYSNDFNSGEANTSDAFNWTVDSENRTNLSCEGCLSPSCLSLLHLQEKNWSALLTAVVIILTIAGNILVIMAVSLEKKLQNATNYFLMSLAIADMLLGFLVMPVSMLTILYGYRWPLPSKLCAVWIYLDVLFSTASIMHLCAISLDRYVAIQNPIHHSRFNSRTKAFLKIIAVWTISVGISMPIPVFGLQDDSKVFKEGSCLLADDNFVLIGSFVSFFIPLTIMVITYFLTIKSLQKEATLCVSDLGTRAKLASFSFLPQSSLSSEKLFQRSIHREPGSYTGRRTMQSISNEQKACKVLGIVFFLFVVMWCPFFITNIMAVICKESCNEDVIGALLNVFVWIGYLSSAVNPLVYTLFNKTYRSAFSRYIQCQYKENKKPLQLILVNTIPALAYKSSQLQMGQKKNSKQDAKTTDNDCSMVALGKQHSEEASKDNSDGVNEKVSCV
How it was run: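 CHO cells stably expressing human HTR2A were plated for 18 h at 37 C, then loaded with calcium dye for 1 h. Compounds were preincubated 5 min at room temperature before DOI (4 nM solution) was added. Kinetic fluorescence was read for 3 min.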

[11] = target: 5-hydroxytryptamine receptor 2A (Homo sapiens) (UniProt P28223); test: 5-hydroxytryptamine receptor 2A (HTR2A) small molecule agonists, cell-based qHTS assay (AID 1963587); note: nearly all actives have a fitted effect of over 30% in size; note: potency is the fitted concentration of half-maximal effect
How it was run: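 Kinetic calcium-flux fluorescence (2 min, 1 sec intervals) after compound addition in agonist mode. HTR2A-CHO cells were cultured 18 h, then dye-loaded 1 h at 37 C.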

[12] = cAMP Responsive Elements (CRE) small molecule antagonists, cell-based qHTS assay (AID 1963591; active = well fitted inhibition curve with a large enough effect in the signal ratio in the repeat runs, not every such curve was filed as active; the % refers to the signal ratio)
How it was run: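 Fluorescence intensity from cleaved LiveBLAzer B/G substrate (2 h, room temperature) quantified CRE-bla activity in HEK 293T cells exposed 3 h to compound with 0.25 uM final NKH477.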

[13] = target: Beta-2 adrenergic receptor (Homo sapiens) (UniProt P07550); test: Adrenergic beta2 receptor (ADRB2) small molecule antagonists, cell-based qHTS assay (AID 1963592); note: series mostly up to about 92 µM; nearly all actives have a fitted effect of over 50% in size
Chain of Beta-2 adrenergic receptor (Homo sapiens) (P07550 whole entry, looked up): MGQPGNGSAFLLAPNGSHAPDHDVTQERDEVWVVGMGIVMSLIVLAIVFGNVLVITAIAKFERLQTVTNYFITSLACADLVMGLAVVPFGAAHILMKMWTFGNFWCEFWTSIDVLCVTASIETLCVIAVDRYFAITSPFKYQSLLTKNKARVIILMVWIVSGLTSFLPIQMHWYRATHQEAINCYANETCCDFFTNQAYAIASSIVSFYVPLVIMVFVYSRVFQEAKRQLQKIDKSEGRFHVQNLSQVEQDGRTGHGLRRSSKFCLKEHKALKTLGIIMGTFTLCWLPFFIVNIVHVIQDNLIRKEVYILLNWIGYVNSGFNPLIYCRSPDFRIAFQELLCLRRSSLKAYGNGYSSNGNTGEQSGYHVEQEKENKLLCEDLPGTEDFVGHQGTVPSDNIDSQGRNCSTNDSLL
How it was run: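 Assay format: CHO-ADRB2 cells, 18-20hr seeding at 37C/5% CO2, then compound plus 1nM isoproterenol agonist mix for 0.5hr RT. Homogeneous time-resolved fluorescence cAMP detection after 1hr, expressed as 665/615 nm ratio.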

[14] = target: Beta-2 adrenergic receptor (Homo sapiens) (UniProt P07550); test: Adrenergic beta2 receptor (ADRB2) small molecule agonists, cell-based qHTS assay (AID 1963593);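 note: CHO cells stably overexpressing human ADRB2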
How it was run: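 CHO cells stably over-expressing ADRB2 were plated overnight at 37C, then dosed with compounds plus a stimulation mix containing 100uM IBMX and 25uM Ro-20-1724 for 0.5hr at room temperature. cAMP was measured by HTRF competition, 1hr.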

[15] = target: D(2) dopamine receptor (Homo sapiens) (UniProt P14416); test: Dopamine D2 receptor (DRD2) small molecule agonists, cell-based qHTS assay (AID 1963594); note: nearly all actives have a fitted effect of over 35% in size
Chain of D(2) dopamine receptor (Homo sapiens) (P14416 whole entry, looked up): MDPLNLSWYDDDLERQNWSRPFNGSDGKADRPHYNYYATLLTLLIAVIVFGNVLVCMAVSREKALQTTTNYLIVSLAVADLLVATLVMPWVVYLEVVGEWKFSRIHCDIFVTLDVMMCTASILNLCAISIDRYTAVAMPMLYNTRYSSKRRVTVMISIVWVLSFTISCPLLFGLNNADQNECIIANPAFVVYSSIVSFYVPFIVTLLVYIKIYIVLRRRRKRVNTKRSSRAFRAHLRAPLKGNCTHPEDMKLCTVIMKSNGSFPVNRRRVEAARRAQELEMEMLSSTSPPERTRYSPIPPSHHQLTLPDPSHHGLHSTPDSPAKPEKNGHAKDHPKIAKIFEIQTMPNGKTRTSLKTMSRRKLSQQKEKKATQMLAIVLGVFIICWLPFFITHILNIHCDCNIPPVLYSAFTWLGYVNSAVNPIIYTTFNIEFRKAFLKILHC
How it was run: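 cAMP accumulation in DRD2-HEK293 cells measured by HTRF after 1 h detection; compounds added 10 min before NKH477 (200nM […]) forskolin-analogue stimulation, 30 min at room temperature, with Ro20-1724 present at 0.1 mM final.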

[16] = target: D(2) dopamine receptor (Homo sapiens) (UniProt P14416); test: Dopamine D2 receptor (DRD2) small molecule antagonists, cell-based qHTS assay (AID 1963595; active = well fitted inhibition curve with a large enough effect in the signal ratio in the repeat runs, with a control signal flat; the % refers to the signal ratio; note: potency is the fitted concentration of half-maximal effect)
How it was run: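 Cells were plated and grown for 24 h at 37 °C. Ro20-1724 (0.1 mM final) went in first, then compound for 10 min. NKH477 (200 nM) with quinpirole (12 nM) followed for 30 min at RT, then HTRF detection reagents for 1 h.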

[17] = p53 small molecule agonists, cell-based qHTS assay with rat liver microsomes: qHTS cell viability counter screen (AID 1963580); note: nearly all actives have a fitted effect of over 45% in size; note: potency is the fitted concentration of half-maximal effect
How it was run: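 Rat liver microsome (0.5 mg/mL final) and NADPH (0.5 mg/mL final) co-incubation with compounds for 16 h at 37 C on HCT-116 p53RE-bla cells; cytotoxicity taken from intracellular ATP luminescence.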

[18] = target: Muscarinic acetylcholine receptor M1 (Homo sapiens) (UniProt P11229); test: Cholinergic receptor muscarinic 1 (CHRM1) small molecule agonists, cell-based qHTS assay (AID 1963589); note: nearly all actives have a fitted effect of over 35% in size
Chain of Muscarinic acetylcholine receptor M1 (Homo sapiens) (P11229 whole entry, looked up): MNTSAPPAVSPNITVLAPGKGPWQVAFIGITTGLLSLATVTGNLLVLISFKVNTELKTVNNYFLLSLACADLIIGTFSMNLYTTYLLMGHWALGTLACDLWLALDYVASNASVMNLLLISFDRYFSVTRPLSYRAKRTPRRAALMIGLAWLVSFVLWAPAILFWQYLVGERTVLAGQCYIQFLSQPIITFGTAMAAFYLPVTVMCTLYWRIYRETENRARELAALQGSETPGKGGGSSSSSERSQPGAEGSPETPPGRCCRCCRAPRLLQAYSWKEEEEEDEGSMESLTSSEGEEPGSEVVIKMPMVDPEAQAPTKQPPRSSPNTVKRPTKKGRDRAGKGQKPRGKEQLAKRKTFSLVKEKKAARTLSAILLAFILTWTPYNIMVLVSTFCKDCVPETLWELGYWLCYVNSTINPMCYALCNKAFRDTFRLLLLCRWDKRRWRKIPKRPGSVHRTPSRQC
How it was run: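 qHTS, 15-point titration, 3 independent runs: compounds pin-transferred onto dye-loaded CHRM1-CHO cells (human M1), calcium fluorescence followed every second to detect agonism.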

[19] = cAMP Responsive Elements (CRE) small molecule agonists, cell-based qHTS assay (AID 1963590)
How it was run: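 Quantitative HTS for CRE agonists: HEK 293T CRE-bla cells, overnight plating, 3 h compound incubation at 37 C/5% CO2, then 2 h room-temperature LiveBLAzer B/G FRET substrate loading.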

[20] = target: Muscarinic acetylcholine receptor M1 (Homo sapiens) (UniProt P11229); test: Cholinergic receptor muscarinic 1 (CHRM1) small molecule antagonists, cell-based qHTS assay (AID 1963588); note: nearly all actives have a fitted effect of over 40% in size
How it was run: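 Compounds were tested at 15 concentrations in three independent runs. Dye-loaded CHRM1-CHO cells were exposed 5 min at room temperature before stimulation by acetylcholine added at 50nM. Intracellular calcium was read kinetically on FDSS for 3 min.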
% is set by controls: 0 for no effect and ±100 for the full control effect.

CN1CCC(O)(c2ccc(F)cc2)C(C(=O)c2ccc(F)cc2)C1 (stereo not given)
inactive: Potency [1] | Potency [2] | Potency [3] | Potency [4] | Potency [5] | Potency [6] | Potency [7] | Potency [8] | Potency [9] | Potency [10] | Potency [11] | Potency [12] | Potency [13] | Potency [14] | Potency [15] | Potency [16]

CCCCCCC(=O)CCCCCC/C=C/C[C@@H](O)[C@H](O)[C@@](N)(CO)C(=O)O
inactive: activity change, negative = cytotoxicity [1] -1.3% [at 19 µM] | activity change [2] 0.629% [at 11.8 µM, stronger effect = higher value] | activation [3] 0.0857% [at 15.8 µM] | activation [4] 0.714% [at 11.8 µM] | activation [5] 4.34% [at 13.5 µM] | activation [6] 0.608% [at 13.6 µM] | activity change, negative = cytotoxicity [7] 0.682% [at 13.5 µM] | activity change, negative = cytotoxicity [17] -0.611% [at 13.5 µM] | activity change, negative = cytotoxicity [8] 17.4% [at 13.5 µM] | activation [9] 0.605% [at 13.5 µM] | activity, negative = inhibition [10] 87.4% [at 12.7 µM] | activation [11] 2.62% [at 15.9 µM] | activation [18] -0.559% [at 15.8 µM] | activation [19] 3.57% [at 19 µM] | activity change, negative = inhibition [12] -12.2% [at 18.9 µM] | activity change, negative = inhibition [16] 0.928% [at 18.9 µM]

c1cncc([C@@H]2CCCCN2)c1
inactive: Potency [1] | Potency [2] | Potency [3] | Potency [4] | Potency [5] | Potency [6] | Potency [7] | Potency [17] | Potency [8] | Potency [10] | Potency [11] | Potency [20] | Potency [18] | Potency [19] | Potency [12] | Potency [13] | Potency [15] | Potency [16]

[F][Sn]([c]1ccccc1)([c]1ccccc1)[c]1ccccc1
active: Potency [1] 864 nM | Potency [2] 34700 nM | Potency [7] 2290 nM | Potency [17] 11500 nM | Potency [8] 2890 nM | Potency [11] 30900 nM | Potency [16] 2730 nM
inactive: Potency [3] | Potency [4] | Potency [5] | Potency [6] | Potency [10] | Potency [13] | Potency [14] | Potency [15]

CCc1cccc(C)c1N(C(=O)CCl)[C@@H](C)COC
inactive: Potency [1] | Potency [2] | Potency [3] | Potency [4] | Potency [5] | Potency [6] | Potency [7] | Potency [17] | Potency [8] | Potency [10] | Potency [11] | Potency [20] | Potency [18] | Potency [19] | Potency [13] | Potency [15] | Potency [16]

Cc1cc(C)nc(Nc2ccccc2)n1
inactive: Potency [1] | Potency [2] | Potency [3] | Potency [4] | Potency [5] | Potency [6] | Potency [7] | Potency [17] | Potency [9] | Potency [10] | Potency [11] | Potency [18] | Potency [13] | Potency [15]

CCCCCOC(=O)c1ccccc1C(=O)OCCCCC
inactive: Potency [1] | Potency [2] | Potency [3] | Potency [4] | Potency [5] | Potency [6] | Potency [7] | Potency [17] | Potency [8] | Potency [10] | Potency [11] | Potency [20] | Potency [18] | Potency [19] | Potency [12] | Potency [13] | Potency [14] | Potency [15] | Potency [16]
